One may read the AC50 as the concentration giving half of the maximal activity seen.

Read-out in assay [1]: Vascular endothelial growth factor receptor 2 (Homo sapiens) (UniProt P35968)
Kind of assay: BSK_4H_VEGFRII: BioMAP Diversity Plus: 4H Assay for Vascular endothelial growth factor receptor 2 (VEGFR2) Biomarker Activity (AID 2283031).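 For AC50: cell-surface VEGFR2 protein level quantified by ELISA.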 The settings on record: primary human endothelial cells (HUVEC); actives raise or lower the signal. An outline of the steps:
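ELISA read-out of VEGFRII in primary human umbilical vein endothelium, taken 24 h after chemical treatment. Responses are expressed relative to DMSO, with bidirectional fitting.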

Read-out in assay [2]: Human Leukocyte Antigen - DR isotype (HLADR), HLA-DRA (gene 3122)
The assay is described as follows: BSK_BE3C_HLADR: BioMAP Diversity Plus: BE3C Assay for Human Leukocyte Antigen - DR isotype (HLADR) Biomarker Activity (AID 2283032). Conditions: primary human bronchial epithelial cells; actives raise or lower the signal. An outline of the steps:
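BioMAP BE3C format: human bronchial epithelium, 24 h compound treatment, ELISA detection of HLA-DR, with bidirectional analysis relative to DMSO.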

Read-out in assay [3]: Interferon-gamma inducible Protein 10 (IP10), CXCL10 (gene 3627)
Kind of assay: BSK_BE3C_IP10: BioMAP Diversity Plus: BE3C Assay for Interferon-gamma inducible Protein 10 (IP10) Biomarker Activity (AID 2283034). The settings on record: primary human bronchial epithelial cells; actives raise or lower the signal. An outline of the steps: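 BE3C cells (human bronchial epithelial, primary); 24 h exposure; ELISA for IP-10; DMSO-referenced bidirectional fit.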

Read-out in assay [4]: Monokine induced gamma interferon (MIG), CXCL9 (gene 4283)
The assay is described as follows: BSK_BE3C_MIG: BioMAP Diversity Plus: BE3C Assay for Monokine induced gamma interferon (MIG) Biomarker Activity (AID 2283035).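 For outcome: MIG protein measured by ELISA in BE3C cultures after 24 h of dosing.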 Conditions: primary human bronchial epithelial cells; actives raise or lower the signal. An outline of the steps:
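Dose cells (human primary bronchial epithelial), incubate 24 h, quantify MIG by ELISA, then fit concentration–response in both directions relative to DMSO control.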

Read-out in assay [5]: Transforming growth factor beta 1 (TGFb1), TGFB1 (gene 7040)
The assay is described as follows: BSK_BE3C_TGFb1: BioMAP Diversity Plus: BE3C Assay for Transforming growth factor beta 1 (TGFb1) Biomarker Activity (AID 2283036;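 for outcome: TGF-b1 protein level measured by ELISA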). Conditions: primary human bronchial epithelial cells; actives raise or lower the signal. An outline of the steps:
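TGF-b1 measured via ELISA, 24 h after chemical dosing of human bronchial epithelial cells (BE3C). Overt cytotoxicity assessed in parallel by SRB (0.1%, TCA-fixed, 560 nm); analysis bidirectional relative to DMSO.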

Read-out in assay [6]: Plasminogen activator inhibitor-1 (PAI1), SERPINE1 (gene 5054)
Kind of assay: BSK_BE3C_PAI1: BioMAP Diversity Plus: BE3C Assay for Plasminogen activator inhibitor-1 (PAI1) Biomarker Activity (AID 2283037). The settings on record: primary human bronchial epithelial cells; actives raise or lower the signal. An outline of the steps: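 In this multiplexed primary-cell system, bronchial epithelial cells receive test chemical and are sampled at 24 h. PAI-1 is read by ELISA, with DMSO serving as negative control for bidirectional fitting.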

Read-out in assay [7]: urokinase plasminogen activator (uPA), PLAU (gene 5328)
The assay is described as follows: BSK_BE3C_uPA: BioMAP Diversity Plus: BE3C Assay for urokinase plasminogen activator (uPA) Biomarker Activity (AID 2283038).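 For outcome: uPA protein level quantified by ELISA in cell cultures; uPA read one day after compound addition.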 The settings on record: primary human bronchial epithelial cells; actives raise or lower the signal. An outline of the steps:
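Bronchial epithelial cells (human, primary); chemical 24 h; uPA by ELISA; bidirectional fit vs DMSO. SRB (0.1%, after 10% TCA fixation, 560 nm) in parallel cultures for cytotoxicity.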

Read-out in assay [8]: Urokinase-type plasminogen activator receptor (uPAR), PLAUR (gene 5329)
Kind of assay: BSK_BE3C_uPAR: BioMAP Diversity Plus: BE3C Assay for Urokinase-type plasminogen activator receptor (uPAR) Biomarker Activity (AID 2283039).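 For outcome: uPAR protein level measured by ELISA on the cells; cells exposed to compound for one day before measurement.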 Conditions: primary human bronchial epithelial cells; actives raise or lower the signal. An outline of the steps:
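Chemically treated human bronchial epithelial cells (lung primary) are assayed for uPAR by ELISA after 24 h, with data fitted in both directions using DMSO as negative control.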

Read-out in assay [9]: Interleukin-6 (IL6), IL6 (gene 3569)
The assay is described as follows: BSK_CASM3C_IL6: BioMAP Diversity Plus: CASM3C Assay for Interleukin-6 (IL6) Biomarker Activity for (AID 2283040). The settings on record: primary human coronary artery smooth muscle cells; actives raise or lower the signal.

Molecules are shown by their SMILES. Where “and” joins values, the source holds several entries; their conditions need not be identical. Equal entries are not always repeated. The source holds several records for some structures; these can differ, active in one and inactive in another. Calls of active or inactive are those of the source. Rule for the calls: active = hit-call score of the fitted dose curve at least 0.9, where 1 is the maximum; inactive = score below 0.9.

Take `CC(C)(COC(=O)c1ccccc1)COC(=O)c1ccccc1`: in assay [1], the AC50 is 28.4 µM (active). In addition, the result in assay [2], in assay [3], in assay [4], in assay [5], in assay [6] and in assay [7] was inactive. Besides, the result in [8] and in [9] was inactive.
Consider `O=C(O)c1cn(-c2ccc(F)cc2)c2cc(N3CCNCC3)c(F)cc2c1=O`, for which the outcome in [1], in assay [2], in [3], in assay [4], in assay [5] and in assay [6] was inactive. Besides, the result in [7], in assay [8] and in assay [9] was inactive.
As for `c1ccc2c(c1)c1cccc3ccc4cccc2c4c31`, the outcome in assay [1], in assay [2], in [3], in assay [4], in assay [5] and in assay [6] was inactive. The outcome in assay [7], in assay [8] and in assay [9] was inactive.
Take `O=C(O)c1cn(C2CC2)c2cc(N3CCNCC3)c(F)cc2c1=O`: the outcome in assay [1], in assay [2], in assay [3], in assay [4], in [5] and in assay [6] was inactive. Also, the outcome in [7], in [8] and in assay [9] was inactive.
Turning to `CC[Si](OC(C)=O)(OC(C)=O)OC(C)=O`, the outcome in [1], in assay [2], in assay [3], in assay [4], in [6] and in assay [7] was inactive. Besides, the outcome in assay [8] and in assay [9] was inactive.
In the case of `c1ccc2sc(SN(C3CCCCC3)C3CCCCC3)nc2c1`, the AC50 was 5.07 µM (active) in [1] and 2.67 µM (active) in [3]. For the same compound, the outcome in [2], in assay [4], in assay [5], in assay [6], in assay [7] and in [8] was inactive. For the same compound, the outcome in assay [9] was inactive.
For `CC(C)c1ccc(C(C)C)cc1`, the AC50 in [1] was 33.3 µM (active); in assay [2] it was 30.8 µM (active); in assay [3], 30.9 µM (active); in [8], 20 µM (active); in [9] it was 20000 nM (active). For the same compound, the result in [4], in assay [5], in [6] and in assay [7] was inactive.
Consider `OC1OC[C@@H](O)[C@H](O)[C@H]1O` (some centres undefined), for which the outcome in assay [1], in assay [2], in assay [3], in assay [4], in assay [6] and in [7] was inactive. The outcome in assay [8] and in assay [9] was inactive.
`Cc1ccc(Nc2ccc(O)c3c2C(=O)c2ccccc2C3=O)cc1`: the result in assay [1], in [2], in assay [3], in assay [4], in [5] and in assay [6] was inactive. For the same compound, the result in assay [7], in assay [8] and in assay [9] was inactive.
As to `COC(=O)c1ccc(C)cc1`, the result in assay [1], in [2], in [3], in assay [4], in [5] and in [6] was inactive. The result in [7], in [8] and in assay [9] was inactive.
With `O=C=NC1CCC(CC2CCC(N=C=O)CC2)CC1` (centres undefined), the outcome in [1], in assay [2], in assay [3], in assay [4], in assay [5] and in assay [6] was inactive. Further, the result in [7], in assay [8] and in assay [9] was inactive.
For `O=C1OC2(c3cc(Br)c(O)c(Br)c3Oc3c2cc(Br)c(O)c3Br)c2c(Cl)c(Cl)c(Cl)c(Cl)c21`, the concentration at half-maximal activity (AC50) in assay [2] is 0.56 µM (active); in assay [3], 0.818 µM (active); in assay [4], 2.49 µM (active); in assay [5] it was 0.587 µM (active); in [6] it was 0.563 µM (active); in [7], 0.736 µM (active). For the same compound, the AC50 in assay [8] is 0.84 µM (active). For the same compound, the outcome in [9] was inactive.
As to `CNC[C@H](O)c1cccc(O)c1`, the outcome in assay [1], in assay [2], in assay [3], in assay [4], in assay [5] and in assay [6] was inactive. Also, the result in assay [7], in [8] and in assay [9] was inactive.
As for `O=C(O)C[C@H](O)C[C@H](O)/C=C/c1c(C2CC2)nc2ccccc2c1-c1ccc(F)cc1`, the result in [1], in assay [3], in [4], in assay [5], in assay [6] and in assay [8] was inactive. Further, the results for the AC50 in [2], in [7] and in assay [9] were 0.028 µM (active), 1.7 µM (active) and 4.1 nM (active), respectively.
In the case of `CCc1c(C)cc(N)c(CC)c1N`, the result in [1], in assay [2], in assay [3], in assay [4], in [5] and in [6] was inactive. The result in assay [7], in assay [8] and in assay [9] was inactive.
Consider `NCCNCCN`, for which the outcome in assay [1], in [2], in [3], in assay [4], in assay [6] and in assay [7] was inactive. Besides, the result in assay [8] and in assay [9] was inactive.
Consider `CCCCC/C=C/C=C/C=O`, for which the half-maximal activity concentration (AC50) is 20 µM (active) in [1]; 20 µM (active) in assay [2]; 28.4 µM (active) in assay [3]; 34.3 µM (active) in [4]; 31.3 µM (active) in assay [7]. Besides, the outcome in assay [5], in assay [6], in assay [8] and in [9] was inactive.
As to `N#Cc1ccc(CC(=NNC(=O)Nc2ccc(OC(F)(F)F)cc2)c2cccc(C(F)(F)F)c2)cc1`, the outcome in assay [1], in [2], in assay [3], in assay [4], in assay [5] and in [6] was inactive. Further, the result in assay [7], in assay [8] and in assay [9] was inactive.
On to `CC(C)Oc1ccccc1O`, for which the outcome in [1], in assay [2], in assay [3], in assay [4], in assay [5] and in assay [6] was inactive. The outcome in [7], in assay [8] and in assay [9] was inactive.
For `CC(=O)OCCC(C)CC(C)(C)C` (centres undefined), the result in [1], in assay [2], in [3], in assay [4], in assay [6] and in assay [7] was inactive. Further, the outcome in [8] and in [9] was inactive.
Turning to `C=CCOC(=O)CCC1CCCCC1`, the result in [1], in assay [2], in [3], in [4], in [6] and in assay [7] was inactive. Also, the outcome in assay [8] and in assay [9] was inactive.
As for `C[C@H]1C[C@@H]2[C@H]([C@@H](O)C[C@@]3(C)[C@H]2CC[C@]3(O)C(=O)CO)[C@@]2(C)C=CC(=O)C=C12`, the result in [1], in assay [2], in assay [3], in assay [4], in assay [6] and in assay [7] was inactive. Also, the outcome in [8] was inactive. Also, in assay [9], the AC50 was 352 nM (active) and 321 nM (active).
Regarding `CC(=O)O[C@]1(C(C)=O)CC[C@H]2[C@@H]3C[C@H](C)C4=CC(=O)CC[C@]4(C)[C@H]3CC[C@@]21C`, the result in [1], in assay [3], in assay [4], in assay [5], in assay [6] and in assay [7] was inactive. In [8], the outcome was inactive. For the same compound, the figures for the AC50 in [2] and in assay [9] were 10 µM (active) and 8.2 nM (active), respectively.
`Nc1cc([N+](=O)[O-])ccc1O`: the result in assay [1], in assay [2], in [3], in assay [4], in assay [6] and in assay [7] was inactive. For the same compound, the outcome in [8] and in assay [9] was inactive. In assay [6], the half-maximal activity concentration (AC50) was 11.8 µM (active).
In the case of `O=P(c1ccccc1)(c1ccccc1)c1ccccc1`, the outcome in [1], in assay [2], in assay [3], in assay [4], in assay [5] and in [6] was inactive. For the same compound, the outcome in assay [7], in assay [8] and in assay [9] was inactive.
Regarding `CC(=O)[C@H]1CC[C@H]2[C@@H]3CC=C4C[C@@H](O)CC[C@]4(C)[C@H]3CC[C@]12C`, the outcome in assay [1], in assay [2], in [3], in assay [4], in assay [6] and in assay [7] was inactive. Besides, the outcome in assay [8] and in [9] was inactive.
Turning to `COc1cc(C=O)ccc1OC(=O)C(C)C`, the outcome in [1], in [2], in assay [3], in [4], in [6] and in assay [7] was inactive. Further, the outcome in assay [8] and in [9] was inactive.

Source of the values: PubChem BioAssay (EPA / NIEHS).
